Test results taken from PubChem BioAssay AID1159580 (chemical genetic matrix, 2015).
The campaign covered roughly 5,500 compounds. About 2,000 (36%) were called active. Not shown: some 18% with an inconclusive outcome. Cut-off read from the data, not from the text of the source: active = normalized growth mostly below about 0.91 (no sharp cut-off); inconclusive = no clear call, values can overlap the other calls; inactive = mostly above about 0.92. Some of the results follow.

Assay: chemical genetic growth profiling, strain panel (AID 1159580);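 note: tested at 20 µM; growth read once vehicle control cultures reached saturation at 30 °C; 1 = growth at the plate median or of vehicle wells; lower values mean less growth of the strain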
Conditions: growth OD

Measured: normalized growth

C[C@@H]1CC[C@@]2(OC1)O[C@H]1CC3C4CC[C@H]5C[C@@H](O)CC[C@]5(C)C4CC[C@]3(C)[C@H]1[C@@H]2C (stereo not given in full)
inactive: S. cerevisiae deletion strains, locus YJR066W, strain TOR1, hits give low values 0.945 | S. cerevisiae deletion strains, locus YJR075W, strain HOC1, hits give low values 0.981 | S. cerevisiae deletion strains, locus YKL009W, strain mrt4, hits give low values 0.991 | S. cerevisiae deletion strains, locus YKL068W, hits give low values 0.981 | S. cerevisiae deletion strains, locus YKL085W, strain MDH1 (second series), hits give low values 0.977 | S. cerevisiae deletion strains, locus YKL085W, strain MDH1, hits give low values 0.977 | S. cerevisiae deletion strains, locus YKL160W, strain elf1, hits give low values 0.996 | S. cerevisiae deletion strains, locus YKR001C, strain vps1, hits give low values 0.987 | S. cerevisiae deletion strains, locus YKR026C, strain gcn3, hits give low values 0.984 | S. cerevisiae deletion strains, locus YKR091W, strain srl3, hits give low values 0.986 | S. cerevisiae deletion strains, locus YLL001W, strain dnm1, hits give low values 1 | S. cerevisiae deletion strains, locus YLL026W, hits give low values 0.988 | S. cerevisiae deletion strains, locus YLL041C, strain sdh2, hits give low values 1 | S. cerevisiae deletion strains, locus YLR027C, strain aat2, hits give low values 0.988 | S. cerevisiae deletion strains, locus YLR039C, strain RIC1, hits give low values 1.01 | S. cerevisiae deletion strains, locus YLR058C, strain SHM2, hits give low values 0.991 | S. cerevisiae deletion strains, locus YLR102C, strain apc9, hits give low values 0.977 | S. cerevisiae deletion strains, locus YLR113W, strain HOG1, hits give low values 0.999 | S. cerevisiae deletion strains, locus YLR221C, strain rsa3, hits give low values 1.02 | S. cerevisiae deletion strains, locus YLR258W, strain gsy2, hits give low values 1 | S. cerevisiae deletion strains, locus YLR262C, strain YPT6 (second series), hits give low values 1.02 | S. cerevisiae deletion strains, locus YLR268W, strain sec22, hits give low values 1 | S. cerevisiae deletion strains, locus YLR320W, strain mms22, hits give low values 0.99 | S. cerevisiae deletion strains, locus YLR342W, strain FKS1, hits give low values 0.976 | S. cerevisiae deletion strains, locus YLR357W, strain rsc2, hits give low values 0.973 | S. cerevisiae deletion strains, locus YLR370C, strain arc18, hits give low values 0.997 | S. cerevisiae deletion strains, locus YLR371W, strain rom2, hits give low values 0.979 | S. cerevisiae deletion strains, locus YLR384C, strain iki3, hits give low values 0.993 | S. cerevisiae deletion strains, locus YLR418C, strain cdc73, hits give low values 0.973 | S. cerevisiae deletion strains, locus YML016C, strain PPZ1, hits give low values 1 | S. cerevisiae deletion strains, locus YML032C, strain rad52, hits give low values 0.997 | S. cerevisiae deletion strains, locus YML120C, strain ndi1, hits give low values 1.01 | S. cerevisiae deletion strains, locus YML124C, strain tub3, hits give low values 0.983 | S. cerevisiae deletion strains, locus YMR058W, strain fet3, hits give low values 0.996 | S. cerevisiae deletion strains, locus YMR078C, strain ctf18, hits give low values 0.969 | S. cerevisiae deletion strains, locus YMR125W, strain sto1, hits give low values 0.984 | S. cerevisiae deletion strains, locus YMR129W, hits give low values 0.987 | S. cerevisiae deletion strains, locus YMR205C, strain PFK2, hits give low values 1 | S. cerevisiae deletion strains, locus YMR223W, strain ubp8, hits give low values 0.979 | S. cerevisiae deletion strains, locus YMR231W, strain pep5, hits give low values 0.998 | S. cerevisiae deletion strains, locus YMR263W, strain SAP30, hits give low values 0.976 | S. cerevisiae deletion strains, locus YMR307W, strain GAS1, hits give low values 1.23 | S. cerevisiae deletion strains, locus YNL067W, strain RPL9B, hits give low values 0.974 | S. cerevisiae deletion strains, locus YNL071W, strain lat1, hits give low values 0.996 | S. cerevisiae deletion strains, locus YNL183C, strain NPR1, hits give low values 0.975 | S. cerevisiae deletion strains, locus YNL209W, strain ssb2, hits give low values 0.983 | S. cerevisiae deletion strains, locus YNL233W, strain BNI4, hits give low values 0.99 | S. cerevisiae deletion strains, locus YNL248C, strain rpa49, hits give low values 1 | S. cerevisiae deletion strains, locus YNL250W, strain rad50, hits give low values 0.955 | S. cerevisiae deletion strains, locus YNL271C, strain bni1, hits give low values 0.983 | S. cerevisiae deletion strains, locus YNL298W, strain CLA4, hits give low values 0.972 | S. cerevisiae deletion strains, locus YNL307C, strain MCK1, hits give low values 0.989 | S. cerevisiae deletion strains, locus YNL322C, strain KRE1 (second series), hits give low values 0.987 | S. cerevisiae deletion strains, locus YNL322C, strain KRE1, hits give low values 0.987 | S. cerevisiae deletion strains, locus YNR049C, strain mso1, hits give low values 0.983 | S. cerevisiae deletion strains, locus YNR052C, strain pop2, hits give low values 0.962 | S. cerevisiae deletion strains, locus YOL006C, strain TOP1, hits give low values 1.14 | S. cerevisiae deletion strains, locus YOL012C, strain htz1 0.991 | S. cerevisiae deletion strains, locus YOL147C, strain pex11, hits give low values 0.978 | S. cerevisiae deletion strains, locus YOR001W, strain rrp6, hits give low values 0.999 | S. cerevisiae deletion strains, locus YOR061W, strain CKA2, hits give low values 0.996 | S. cerevisiae deletion strains, locus YOR069W, strain VPS5, hits give low values 0.983 | S. cerevisiae deletion strains, locus YOR070C, strain gyp1, hits give low values 0.965 | S. cerevisiae deletion strains, locus YOR080W, strain dia2, hits give low values 0.996 | S. cerevisiae deletion strains, locus YOR083W, strain WHI5, hits give low values 0.992 | S. cerevisiae deletion strains, locus YOR106W, strain vam3, hits give low values 0.983 | S. cerevisiae deletion strains, locus YOR136W, strain idh2, hits give low values 0.992 | S. cerevisiae deletion strains, locus YOR144C, strain elg1, hits give low values 0.988 | S. cerevisiae deletion strains, locus YOR184W, strain ser1, hits give low values 1.03 | S. cerevisiae deletion strains, locus YOR231W, strain MKK1, hits give low values 0.998 | S. cerevisiae deletion strains, locus YOR265W, strain rbl2, hits give low values 0.995 | S. cerevisiae deletion strains, locus YOR270C, strain vph1, hits give low values 1.03 | S. cerevisiae deletion strains, locus YOR290C, strain snf2, hits give low values 1.01 | S. cerevisiae deletion strains, locus YOR316C, strain cot1, hits give low values 0.962 | S. cerevisiae deletion strains, locus YPL051W, strain arl3, hits give low values 0.997 | S. cerevisiae deletion strains, locus YPL078C, strain atp4, hits give low values 1 | S. cerevisiae deletion strains, locus YPL106C, strain sse1, hits give low values 0.972 | S. cerevisiae deletion strains, locus YPL240C, strain hsp82, hits give low values 0.977 | S. cerevisiae deletion strains, locus YPL256C, strain CLN2, hits give low values 0.999 | S. cerevisiae deletion strains, locus YPR119W, strain clb2, hits give low values 0.979 | S. cerevisiae deletion strains, locus YPR141C, strain kar3, hits give low values 0.951 | S. cerevisiae deletion strains, locus YPR163C, strain tif3, hits give low values 0.959 | S. cerevisiae deletion strains, locus YPR167C, strain met16, hits give low values 0.985 | S. cerevisiae deletion strains, strain wtn01, hits give low values 1.01 | S. cerevisiae strains, strain wild type, hits give low values 1.01
